Measurements published in a collection of fitness landscapes (doi:10.1038/s41467-024-54723-y).
In all, about 18,000 sequences were measured (“TetR repression strength (sort-seq, GFP reporter)”: median about 0.23, highest 2% from about 0.68 on). This excerpt belongs to a sample that is enriched for the highest values.

The sequences below were run against TetR (class B, Tn10) (UniProt P04483) (assay: TetR repression strength (sort-seq, GFP reporter) (relative to tetO2 = 1); higher = stronger repression). Conditions: E. coli.
Chain of TetR (class B, Tn10) (P04483 whole entry): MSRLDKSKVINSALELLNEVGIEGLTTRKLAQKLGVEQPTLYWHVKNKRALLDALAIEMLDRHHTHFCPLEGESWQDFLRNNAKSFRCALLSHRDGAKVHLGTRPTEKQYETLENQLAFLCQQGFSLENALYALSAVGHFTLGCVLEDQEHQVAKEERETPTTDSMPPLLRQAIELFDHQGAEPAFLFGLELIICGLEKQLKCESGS
Summary of the method: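 Escherichia coli SIG10-MAX cells carried a low-copy plasmid library in which eight operator positions were randomized between a constitutive promoter and sfGFP, and TetR was expressed constitutively. After 5 h of growth at 37 °C in LB with 50 µg/mL chloramphenicol, 10^6 cells were FACS-sorted into 13 fluorescence bins, and each bin was Illumina-sequenced. Repression strength was the top bin index plus one minus the read-weighted mean bin, divided by the value for the unaltered operator. Across three independent transformations, only library members with ≥30 reads in every replicate and a CV ≤0.5 were averaged.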

Sequence	TetR repression strength
TCCCTAAAAGTGGGAGAGA	0.203
TCCCATTGAGTGCACGAGA	0.443
TCCCTATCAGTGTGAGAGA	0.919
TCCCACCCAGTATCAGAGA	0.2
TCCCGCCAAGTAAAAGAGA	0.298
TCCCGGGGAGTAGCTGAGA	0.709
TCCCTTTAAGTTGACGAGA	0.338
TCCCCGTGAGTCTGAGAGA	0.215
TCCCTCGGAGTGCTTGAGA	0.224
TCCCATTTAGTGATCGAGA	0
TCCCGGCAAGTTTTTGAGA	0.238
TCCCTAGTAGTTGGTGAGA	0.177
TCCCTGTTAGTGCGGGAGA	0.226
TCCCGCTAAGTCCGGGAGA	0.188
TCCCTTCAAGTGCGGGAGA	0.0975
TCCCTGCGAGTGATAGAGA	0.618
TCCCTTAAAGTGTTGGAGA	0.334
TCCCGTCAAGTACCCGAGA	0.325
TCCCGGGCAGTCGTGGAGA	0.285
TCCCCAGTAGTTGGTGAGA	0.114
TCCCAGGCAGTGCCGGAGA	0.748
TCCCAACTAGTCCTGGAGA	0.278
TCCCAGGCAGTGGGGGAGA	0.193
TCCCTATCAGTTTTTGAGA	0.472
TCCCCTAGAGTCCGCGAGA	0.332
TCCCGTCAAGTGCCGGAGA	0.325

Sequence	TetR repression strength
TCCCCACTAGTCCGTGAGA	0.279
TCCCAACGAGTCGACGAGA	0.696
TCCCATGGAGTTTTAGAGA	0.281
TCCCTCTCAGTTATCGAGA	0.603
TCCCGAGAAGTCCGAGAGA	0.474
TCCCCGGGAGTGGGCGAGA	0.993
TCCCGCGGAGTGTAAGAGA	0.256
TCCCTGCTAGTGGGGGAGA	0.0729
TCCCGCTAAGTTTCTGAGA	0.393
TCCCTATCAGTGCTTGAGA	0.701
TCCCCTAGAGTGGGGGAGA	0.195
TCCCTTTGAGTCTTTGAGA	0.181
TCCCTGCTAGTTAGGGAGA	0.181
TCCCTATCAGTTCCTGAGA	0.76
TCCCGCTGAGTTAGGGAGA	0.929
TCCCGTTAAGTGCCTGAGA	0.419
TCCCGCTAAGTAAGTGAGA	0.00864
TCCCTATGAGTGGTGGAGA	0.119
TCCCGCATAGTAGGTGAGA	0.317
TCCCTAACAGTCGGCGAGA	0.163
TCCCGTTTAGTAGTTGAGA	0.028
TCCCTATGAGTAGTGGAGA	0.707
TCCCGTCTAGTTAGTGAGA	0.719
TCCCTGATAGTCTTGGAGA	0.231
TCCCGGTAAGTGAGAGAGA	0.502
TCCCTTCGAGTCCGAGAGA	0.228

Sequence	TetR repression strength
TCCCAAGTAGTCACGGAGA	0.295
TCCCTACAAGTGGATGAGA	0.221
TCCCTTAAAGTGAAGGAGA	0.097
TCCCGTGAAGTCGCTGAGA	0.168
TCCCGAGGAGTAAGTGAGA	0.204
TCCCACACAGTATGTGAGA	0.13
TCCCTATAAGTTACTGAGA	0.711
TCCCTATTAGTGAGTGAGA	0.762
TCCCCATAAGTGATTGAGA	0.42
TCCCGTTGAGTATTTGAGA	0.329
TCCCGTGGAGTGTTGGAGA	0.325
TCCCTGGCAGTTCATGAGA	0.199
TCCCCGAGAGTGTTGGAGA	0.156
TCCCATTCAGTCTTTGAGA	0.228
TCCCTTTCAGTTATAGAGA	0.649
TCCCGAGCAGTGCCAGAGA	0.684
TCCCCGAAAGTGGCCGAGA	0.0544
TCCCATAGAGTGCGTGAGA	0.18
TCCCGCCTAGTCACTGAGA	0.682
TCCCGAGCAGTGGCAGAGA	0.286
TCCCTATCAGTGCCTGAGA	0.467
TCCCTGAGAGTCGTGGAGA	0.239
TCCCTATGAGTGTGGGAGA	0.223
TCCCTCTAAGTAATAGAGA	0.472
TCCCGGAAAGTAGCAGAGA	0.0718
TCCCGTTGAGTATATGAGA	0.229

Sequence	TetR repression strength
TCCCTGGGAGTTAGTGAGA	0.146
TCCCCTCGAGTGTGTGAGA	0.125
TCCCTCCGAGTGCAGGAGA	0.492
TCCCCATCAGTGAGCGAGA	0.19
TCCCCTCTAGTAGGTGAGA	0.12
TCCCTAGTAGTAAGCGAGA	0.136
TCCCGGAGAGTATCAGAGA	0.893
TCCCGTTCAGTGCTCGAGA	0.442
TCCCGGAAAGTCTGGGAGA	0.153
TCCCTCATAGTATTGGAGA	0.22
TCCCTGTTAGTTGTCGAGA	0.341
TCCCCAAAAGTTTTGGAGA	0.276
TCCCTTGAAGTCATTGAGA	1.05
TCCCAATCAGTGAAGGAGA	0.671
TCCCTTCCAGTTTCAGAGA	0.819
TCCCTCTGAGTCGAAGAGA	0.0537
TCCCAGCCAGTTTTGGAGA	0.298
TCCCTAAGAGTACCAGAGA	0.429
TCCCGATCAGTGATAGAGA	0.778
TCCCGTTAAGTCGCGGAGA	0.391
TCCCGGTAAGTGGCTGAGA	1.11
TCCCTTCTAGTCTTTGAGA	0.693
TCCCAACCAGTCATGGAGA	0.159
TCCCGCGAAGTGTTTGAGA	0.197
